Data from ChEMBL document CHEMBL4513216, “Probing the Open Global Health Chemical Diversity Library for Multistage-Active Starting Points for Next-Generation Antimalarials” (ACS Infect Dis, 2020).
Screen size: about 68,000 compounds; about 2,700 (4%) showed an effect of 50% or more. Shown is part of a subset that was picked to be rich in strong results.

test system: Plasmodium berghei; assay: Screen against P. berghei liver stage (PbLuc), transformed with Luciferase, at 2uM; assay type: functional, HepG2; settings: tested at 2 uM

SMILES	INHIBITION [%]
Cc1ncsc1C(=O)N(C)Cc1ccncc1	-25.22
Cn1cc(-c2cc(C(F)F)n3nc(CCC(=O)O)nc3n2)cn1	48.58
CNC(=O)[C@@H]1C[C@H](N)CN1S(=O)(=O)c1cc(Cl)cc(Cl)c1O	92.61
COc1ccccc1[C@@H]1CN(Cc2cnn(C)c2C)C[C@H]1C(=O)O	0.12
CC1CN(C(=O)NCCCn2cncn2)CCO1 (centres undefined)	-7.02
CSC(C)C(=O)NCc1ccnc(N2CCN(C)CC2)c1 (centres undefined)	22.29
O=C(CCc1ccccc1F)NS(=O)(=O)c1ccc2c(c1)OCCO2	7.71
CSCCCNC(=O)Nc1cccc(-c2nccn2C)c1	11.78
Cc1ccc(Cl)cc1NC(=O)Cn1cc(C(=O)O)ccc1=O	22.4
CCCS(=O)(=O)c1ncc(CN2CCC(C)CC2)n1CC1CCCO1 (centres undefined)	70.81
OCC1(O)CCN(c2ncccc2C(F)(F)F)CC1	65.3
COc1ccc(-c2nnsc2C(=O)N2CCSCC2)cc1	-20.55
CSc1ccc(C(=O)C2CCCN(C(=O)CCn3cncn3)C2)cc1 (centres undefined)	55.25
COc1cc(N2C[C@@H]3COC[C@]3(COCc3ccccn3)C2)ncn1	-14.27
O=C(NCc1ccco1)[C@H]1C[C@H]2OCC[C@H]2N(C(=O)c2ccnnc2)C1	-14.65
CCC(CN1CCOCC1)n1cncc1-c1ccc2c(c1)CCN2CC (centres undefined)	8.33
CCc1ccccc1N1CC(c2nnc(N)s2)CC1=O (centres undefined)	51.78
CSc1ncccc1C(=O)NCCC(O)c1ccco1 (centres undefined)	14.45
O=C(NCc1cccnc1)C1CN(c2cnc3ccccc3n2)CCN1 (centres undefined)	-6.53
O[C@@H]1CC(CNCC2CC2)(COc2cccnc2)C[C@@H]1O (some centres undefined)	39.62
CCc1nc(-c2ccc(NC(=O)N3CCOCC3)cc2)no1	-52.23
CN(CCN1CCCCCC1)C(=O)c1c(O)cccc1O	-46.57
CC1CN(CC(=O)NCc2ccc(F)cc2)CCN1c1nccs1 (centres undefined)	-4.29
Cn1cc(CN2CCCC(CCc3c(F)cccc3F)C2)cn1 (centres undefined)	43.27
Cc1ccccc1-c1cc(NC(=O)NC2CCC(O)CC2)n(CCO)n1 (centres undefined)	14.82

SMILES	INHIBITION [%]
O=C(O)[C@@H]1CN(C(=O)CN2Cc3ccccc3C2)C[C@H]1c1ccncc1	27.42
CN(Cc1ccco1)C(=O)NCc1ccnc(SC(C)(C)C)c1	53.29
CC(C)Oc1ncnc2c1CCN(Cc1ccco1)CC2	27.44
Cc1cc(C)cc(N2CC(c3nnc(N)s3)CC2=O)c1 (centres undefined)	35.41
Cc1cc2ncc(C(C)NCc3cccnc3)c(C)n2n1 (centres undefined)	19.6
Cc1ccc(S(=O)(=O)NCCOc2ccc3nnc(C)n3n2)s1	17.47
C[C@H]1CN2C[C@H](O)CC2CN1Cc1ccc2nccnc2c1 (some centres undefined)	-36.08
COc1ccc(CN2CCC=C(C(C)NC(C)=O)C2)cc1 (centres undefined)	60.13
Cn1cc(CN2CCCC(CCc3ccc(F)c(F)c3)C2)cn1 (centres undefined)	64.2
Cc1cc(C)nc(N2CCC(c3ccnc(N(C)C)n3)CC2)n1	-42.91
O=C(O)C(c1ccc2c(c1)OCO2)N1CCCCCC1 (centres undefined)	59.48
CC(C(=O)NCc1ccnc(N2CCCC2)c1)n1cccn1 (centres undefined)	17.12
N#Cc1ccc(N2CCC(OC3CCOCC3)CC2)cc1Cl	26.51
O=C(Cn1cc(C(=O)O)ccc1=O)NCc1ccc(F)cc1Cl	9.27
Cn1cc(C[C@H]2[C@H](O)CCN2Cc2ccncc2)cn1	20.41
O=C(COCCOc1ccccc1)NC1CCN(c2ccccn2)CC1	21.79
O=C(c1cccnc1)N1CCCC1c1cc[nH]n1 (centres undefined)	40.31
COCCOCC(=O)NCc1ccc(N(C)C)nc1	64.08
COc1ccc(CNC(=O)N2CCCC(Nc3ccccc3)C2)cn1 (centres undefined)	17.48
Cc1ccc(C(=O)N(C2CC2)C2CC(=O)NC2=O)cc1F (centres undefined)	59.93
CC(=O)N1CCc2c(nc(N(C)C)nc2N(C)CC2CCCO2)C1 (centres undefined)	-34.04
Cc1ncsc1CCN(C)C(=O)CN1CCOC1=O	29.13
CC(NC(=O)C1CCN(S(N)(=O)=O)CC1)c1cccc(OC(F)F)c1 (centres undefined)	1.42
Cc1cc(CNC2(CO)CCOCC2)ccc1Br	51.08
Cc1cc(CN(C)C(C(=O)O)c2cccc(C(F)(F)F)c2)on1 (centres undefined)	-53

SMILES	INHIBITION [%]
Cc1ccc(-n2ncc3c2CCCC3N)cc1C (centres undefined)	-13.35
Cc1cc(CN2CCN(C(=O)NCc3ccco3)CC2)no1	-24.5
O=C(NCC1CCCOC1)c1ccc(-c2ccccc2)[nH]c1=O (centres undefined)	4.96
Cc1noc(C)c1S(=O)(=O)N(CC(N)=O)CC(C)C	23.08
CC(C)Oc1cccc(CNC(=O)N2CCC(N3CC=CC3)C2)c1 (centres undefined)	-21.25
O=C(O)c1c(NC2CCC2)ncc2c1CCN(C1CCOC1)C2 (centres undefined)	45.12
O=C(CSc1ccc(F)cc1F)NS(=O)(=O)c1ccc2c(c1)OCCO2	27.47
Cn1cc(CN2C[C@H]3CCN(C(=O)c4cscn4)C[C@H]3C2)cn1	34.24
CCn1ncc2c1C(COCC1CC1)N(Cc1ccccn1)CC2 (centres undefined)	1.74
CN(Cc1ccccc1CN1CCCC1)C(=O)c1c(O)cccc1O	54.29
O=c1c2c[nH]c(N3CCCCC3)nc-2cn1-c1ccc2c(c1)OCO2	33.2
CCc1cc(N2CCCNCC2)n2nc(C)c(C)c2n1	14.23
CCCc1nn(C2CCN(C3CC3)C2=O)c(=O)o1 (centres undefined)	-8.5
NC(=O)CC1CCN(C(=O)c2cnc(-c3ccccc3F)s2)CC1	20.76
COc1ncccc1CN1CCC2(CC1)CC(OCC1CC1)CO2 (centres undefined)	-23.93
O=C(NCCOCCO)[C@@]12CNC[C@@H]1CN(C1CCCC1)C2	45.82
CCS(=O)(=O)NCc1cc(Br)c(OC)c(OC)c1	68.69
O=C(NCC1CCCOC1)c1ccc(-c2cccs2)[nH]c1=O (centres undefined)	38.67
CCN(CC)C(=O)C1CCC(=O)N(CCc2cccc(F)c2)C1 (centres undefined)	17.48
CN1CCC2(CC1)CN(C)C(=O)C[C@@H]2C(F)(F)F	6.22
CCN(CC)CCn1ccnc1-c1cccc(C#N)c1	15.2
CCc1nc(C2CCCN2C(=O)CCc2nc(C3CC3)no2)no1 (centres undefined)	-25.46
COc1ccc(-c2cc3nn(CC(=O)NC(C)C)c(=O)n3c(C)n2)cc1	22.96
CCn1cncc1-c1nc2c([nH]1)CC(C)(C)CNC2=O	50.61
